Assay results published in the supplement of paper PMC9801561.
± gives the standard deviation of the averaged measurements.

System: Escherichia coli Nissle 1917
Assay: area under OmniLog respiration curve over 48 h (OmniLog units x h); higher = more growth / nutrient utilisation; extreme values may be limits of the assay
Conditions: nutrient role: C-Source, amine; incubation: 48 h, 37 °C
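Wherever DuctApe activity index of respiration/growth curve (0 no growth to 9 maximum) is given: biolog PM4 phosphorus and sulfur plates, tetrazolium violet dye reduction read in the OmniLog every 15 min, kinetic curves scored by DuctApe, each plate run in triplicate.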

| Structure (SMILES) | area under OmniLog respiration curve |
| --- | --- |
| NCC(O)c1ccc(O)cc1 (racemic) [D,L-Octopamine] | 6.75 ± 3.5 |
| NCCc1ccc(O)cc1 [Tyramine] | 33 ± 46 |
| NCCc1ccccc1 [Phenylethylamine] | 5.51 ± 1.4 |

Same assay, conditions: nutrient role: sole nitrogen source (pyruvate carbon); incubation: 48 h, 37 °C

| Structure (SMILES) | area under OmniLog respiration curve |
| --- | --- |
| O=C1NC(=O)C(=O)C(=O)N1 [Alloxan] | 402 ± 390 |
| NCCc1ccc(O)cc1 [Tyramine] | 35.9 ± 54 |
| NCCc1ccccc1 [b-Phenylethylamine] | 11.4 ± 12 |
| CCN [Ethylamine] | 8.5 ± 6.5 |
| CN [Methylamine] | 61 ± 97 |

Same assay, conditions: nutrient role: sole phosphorus source (pyruvate carbon); incubation: 48 h, 37 °C

| Structure (SMILES) | area under OmniLog respiration curve |
| --- | --- |
| NCCP(=O)(O)O [2-Aminoethyl Phosphonic acid] | 8180 ± 390 |
| O=PO [Hypophosphite] | 2600 ± 590 |
| CN(CC(=O)O)C(=N)NP(=O)(O)O [Phosphocreatine] | 8760 ± 510 |
| OP(O)(O)=S [Thiophosphate] | 9350 ± 660 |
| CCOP(=O)(OCC)OCC [Triethyl Phosphate] | 4.72 |
| OP(O)(=S)S [Dithiophosphate] | 9000 ± 660 |

Same assay, conditions: nutrient role: sole sulfur source (pyruvate carbon); incubation: 48 h, 37 °C

| Structure (SMILES) | area under OmniLog respiration curve |
| --- | --- |
| OP(O)(O)=S [Thiophosphate] | 6760 ± 260 |
| CCSCCC(N)C(=O)O (racemic) [DL-Ethionine] | 286 ± 250 |
| OP(O)(=S)S [Dithiophosphate] | 7150 ± 210 |

System: Escherichia coli Nissle 1917
Assay: DuctApe activity index of respiration/growth curve (0 no growth to 9 maximum) (index 0-9); higher = more growth / nutrient utilisation, active = 3 or more; extreme values may be limits of the assay
Conditions: nutrient role: C-Source, amine; incubation: 48 h, 37 °C

| Structure (SMILES) | DuctApe activity index |
| --- | --- |
| NCC(O)c1ccc(O)cc1 (racemic) [D,L-Octopamine] | 0 (inactive) |
| NCCc1ccc(O)cc1 [Tyramine] | 0 (inactive) |
| NCCc1ccccc1 [Phenylethylamine] | 0 (inactive) |

Same assay, conditions: nutrient role: sole nitrogen source (pyruvate carbon); incubation: 48 h, 37 °C

| Structure (SMILES) | DuctApe activity index |
| --- | --- |
| O=C1NC(=O)C(=O)C(=O)N1 [Alloxan] | 1.67 (inactive) |
| NCCc1ccc(O)cc1 [Tyramine] | 0 (inactive) |
| NCCc1ccccc1 [b-Phenylethylamine] | 0 (inactive) |
| CCN [Ethylamine] | 0 (inactive) |
| CN [Methylamine] | 0 (inactive) |

Same assay, conditions: nutrient role: sole phosphorus source (pyruvate carbon); incubation: 48 h, 37 °C

| Structure (SMILES) | DuctApe activity index |
| --- | --- |
| NCCP(=O)(O)O [2-Aminoethyl Phosphonic acid] | 8 (active) |
| O=PO [Hypophosphite] | 4 (active) |
| CN(CC(=O)O)C(=N)NP(=O)(O)O [Phosphocreatine] | 8.67 (active) |
| OP(O)(O)=S [Thiophosphate] | 8.67 (active) |
| CCOP(=O)(OCC)OCC [Triethyl Phosphate] | 0 (inactive) |
| OP(O)(=S)S [Dithiophosphate] | 8.67 (active) |

Same assay, conditions: nutrient role: sole sulfur source (pyruvate carbon); incubation: 48 h, 37 °C

| Structure (SMILES) | DuctApe activity index |
| --- | --- |
| OP(O)(O)=S [Thiophosphate] | 7 (active) |
| CCSCCC(N)C(=O)O (racemic) [DL-Ethionine] | 0 (inactive) |
| OP(O)(=S)S [Dithiophosphate] | 7.67 (active) |
